# Test results published in PubChem BioAssay (Tox21).
# “And” between values parts separate entries of the source, which are not always exact repeats. Equal values may be shown once. Inconclusive results are not listed. A call without a number means that no potency is given here. Some compounds were tested as several samples or in several runs, with calls that do not always agree. The source made the active and inactive calls. Unless noted, the call rests on the fitted dose curve; in most records, active means well fitted curve in the direction sought with a large enough effect in the repeat runs; inconclusive means weak or mixed curves; inactive means no such curve, though single readings can be large; an effect the other way counts as inactive or inconclusive.
# Tests used:
# [1] = qHTS assay to identify small molecule antagonists of the estrogen related receptor (ERR) signaling pathway from Tox21 library - cell viability counter screen (AID 1224834); further: nearly all actives have a fitted effect of over 30% in size
# How it was run: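 Multiplexed viability counter screen in ERR cells: 17.5 h compound exposure at 37 C, CellTiter-Fluor added, 30 min at 37 C/5% CO2, fluorescence read.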
# [2] = molecular target: Luciferin 4-monooxygenase (Photinus pyralis) (UniProt P08659); assay: qHTS assay to identify small molecule inhibitors of firefly luciferase (AID 1224835); further: nearly all actives have a fitted effect of over 25% in size; further: potency means the concentration at half of the fitted maximal effect
# How it was run: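 Inhibition of purified Photinus luciferase is measured by luminescence. Substrate levels (D-luciferin, ATP) sit at their KM values. Each compound is tested in a concentration series.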
# [3] = qHTS assay to identify small molecule agonists of the constitutive androstane receptor (CAR) signaling pathway - cell viability counter screen (AID 1224836); further: nearly all actives have a fitted effect of over 45% in size
# How it was run: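 23 h treatment, 37 C, 5% CO2. Cell line: HepG2 stably expressing hCAR with a CYP2B6-2.2kb construct. Co-treatment: PK11195, 0.75 uM final. Read-out: CellTiter-Fluor fluorescence intensity.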
# [4] = qHTS assay to identify small molecule antagonists of the constitutive androstane receptor (CAR) signaling pathway - cell viability counter screen (AID 1224837); further: nearly all actives have a fitted effect of over 45% in size
# How it was run: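 Read-out: CellTiter-Fluor fluorescence after 23 hr at 37 C/5% CO2. Cells: HepG2 double-stable for hCAR and CYP2B6-2.2kb. Compounds tested at 15 concentrations in the presence of CITCO, final concentration 50 nM.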
# [5] = molecular target: Nuclear receptor subfamily 1 group I member 3 (Homo sapiens) (UniProt Q14994); assay: qHTS assay to identify small molecule antagonists of the constitutive androstane receptor (CAR) signaling pathway (AID 1224838);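 further: HepG2 cells stably expressing hCAR with CYP2B6 luciferase reporter stimulated by CITCO; nearly all actives have a fitted effect of over 40% in size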
# How it was run: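 Read-out: ONE-Glo luciferase luminescence after 30 min at room temperature. HepG2-CYP2B6-hCAR double-stable cells, compounds in 15-point titration plus 50 nM CITCO final, 24 h at 37 C/5% CO2.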
# [6] = molecular target: Nuclear receptor subfamily 1 group I member 3 (Homo sapiens) (UniProt Q14994); assay: qHTS assay to identify small molecule agonists of the constitutive androstane receptor (CAR) signaling pathway (AID 1224839); further: nearly all actives have a fitted effect of over 15% in size; further: potency means the concentration at half of the fitted maximal effect;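 on activation: HepG2 cells stably carrying human CAR and a CYP2B6 luciferase reporter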
# How it was run: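 Compounds tested at 15 concentrations on HepG2 cells stably harbouring hCAR and CYP2B6-2.2kb reporter constructs, co-treated with PK11195 (0.75 uM final), 24 h at 37 C; luminescent reporter signal quantified.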
# [7] = qHTS assay to identify small molecule antagonists of the estrogen related receptor signaling pathway with the pleiotropic PPARgamma coactivator (PGC) from Tox21 10K library - cell viability counter screen (AID 1224840; active means well fitted cell-killing curve with a large enough effect in the repeat runs, not every such curve was filed as active; further: nearly all actives have a fitted effect of over 40% in size)
# How it was run: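 Fluorescence read-out of CellTiter-Fluor viability reagent, added after cells had been exposed to compound in DMSO for 17.5 h at 37 C; 30 min development at 37 C/5% CO2. Cells: PGC/ERR line, 2,000/well.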
# [8] = qHTS assay to identify small molecule antagonists of the estrogen related receptor signaling pathway with the pleiotropic PPARgamma coactivator (PGC) from Tox21 10K library (AID 1224841; call rule not given here; further: actives are mostly falling curves and most rising ones were filed inactive; nearly all actives have a fitted effect of over 50% in size)
# How it was run: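 Luminescence read-out (One-Glo luciferase reagent, 30 min at room temperature) from PGC/ERR cells exposed to DMSO-dissolved test compounds for 18 h at 37 C; cells, 2,000 per well, had been preincubated 6 h before compound transfer.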
# [9] = qHTS assay to identify small molecule agonists of the estrogen related receptor signaling pathway with the pleiotropic PPARgamma coactivator (PGC) from Tox21 10K library (AID 1224842); further: nearly all actives have a fitted effect of over 15% in size
# How it was run: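 Luminescence from One-Glo (30 min, room temperature) measured after PGC/ERR cells had 18 h at 37 C with pinned compound (23 nL in DMSO). Cells had been seeded at 2,000 per well and pre-incubated 6 h.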
# [10] = molecular target: Thyrotropin receptor (Homo sapiens) (UniProt P16473); assay: qHTS assay to identify small molecule agonists of the thyroid stimulating hormone receptor (TSHR) signaling pathway (AID 1224843; calls by dose curve; further: nearly all actives have a fitted effect of over 45% in size)
# How it was run: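 Agonist activity read as cAMP rise via d2/cryptate HTRF competition, 1 h room-temperature detection, in HEK293 cells expressing TSHR. Fifteen-point titrations, each run in triplicate, with a 30 min room-temperature incubation beforehand.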
# [11] = qHTS assay to identify small molecule agonists of the hypoxia (HIF-1) signaling pathway - cell viability counter screen (AID 1224844; calls by dose curve; further: nearly all actives have a fitted effect of over 50% in size; further: potency means the concentration at half of the fitted maximal effect)
# How it was run: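 CellTiter-Glo luminescence read-out, 30 min RT, taken in the same wells as the beta-lactamase HRE reporter assay; HRE-bla ME-180 cells, 0.5% dialyzed FBS, 17 hr compound treatment at 37C, 5% CO2.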
# [12] = qHTS assay to identify small molecule agonists of H2AX (AID 1224845; active means well fitted activation curve with a large enough effect in the signal ratio in the repeat runs, not every such curve was filed as active; the % refers to the signal ratio)
# How it was run: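 Phospho-H2AX Ser139 measured by HTRF (ex 320 nm; em 665 and 620 nm) after 24 hr antibody incubation. Compounds, 15 concentrations, 0.76% DMSO, were applied to CHO-K1 cells for 3hr at 37C before lysis.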
# [13] = qHTS assay to identify small molecule agonists of the hypoxia (HIF-1) signaling pathway (AID 1224846; active means well fitted activation curve with a large enough effect in the signal ratio in the repeat runs, not every such curve was filed as active; the % refers to the signal ratio)
# How it was run: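 Beta-lactamase FRET read-out (CCF4-AM substrate) from ME-180 cells carrying an HRE-driven bla reporter, after 17 hrs compound exposure at 37C/5% CO2. Cells were seeded at 2,000 per well in 0.5% dialyzed FBS medium and preincubated 5 hrs.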
# [14] = qHTS assay to identify small molecule antagonists of the estrogen related receptor (ERR) signaling pathway from Tox21 library (AID 1224848); further: nearly all actives have a fitted effect of over 50% in size; further: potency means the concentration at half of the fitted maximal effect
# How it was run: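 Luciferase luminescence (ONE-Glo, 30 min room temperature) was the read-out. Cells of the NTP-supplied ERR line, 2,000 per well, were given 6 h at 37 C before compound addition in DMSO and 18 h exposure at 37 C.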
# [15] = qHTS assay to identify small molecule agonists of the estrogen related receptor (ERR) signaling pathway from Tox21 library (AID 1224849; calls by dose curve; further: nearly all actives have a fitted effect of over 15% in size); details: ERR reporter cell line, ONE-Glo luciferase, 18 h
# How it was run: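 Luminescence readout (ONE-Glo, 30 min RT) after 18 h compound exposure at 37 C of NTP-supplied ERR reporter cells; cells were plated 6 h before compound addition by pin tool.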
# [16] = qHTS RealTime-Glo MT Cell Viability Assay in HepG2 cells - 24 hour (AID 1224867); further: nearly all actives have a fitted effect of over 50% in size
# How it was run: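 Tox21 10K library screened in qHTS format on HepG2 cells carrying RealTime-Glo reagents. Compounds were added after a 5 h preincubation, and the luminescent signal from continuous culture was measured repeatedly during 40 h treatment.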
# [17] = qHTS RealTime-Glo MT Cell Viability Assay in HEK293 cells - 32 hour (AID 1224868)
# How it was run: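 Luminescence generated by NanoLuc from substrate produced by living HEK293 cells served as the viability signal. Each value reflects the reading at its stated time point during continuous 40 h compound exposure at 37 C.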
# [18] = A CellTox Green Cytotoxicity Assay to monitor cytotoxicity in HEK293 cells - 0 hour (AID 1224869); further: nearly all actives have a fitted effect of over 50% in size
# How it was run: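 Read-out: fluorescence of a cell-impermeant cyanine dye staining DNA of dead cells, proportional to cytotoxicity. HEK293, 600 cells/well with reagent, compound (23 nL DMSO) added after 5 h; reads at 0, 8, 16, 24, 32, 40 h.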
# [19] = qHTS assay to identify small molecule agonists of H2AX - cell viability counter screen (AID 1224847; calls by dose curve; further: top concentration of the series differs between compounds; nearly all actives have a fitted effect of over 30% in size)
# How it was run: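 Compounds tested at 15 concentrations were incubated 3 hr at 37C with wild-type CHO-K1 cells; cellular ATP-based luminescence (CellTiter-Glo) indicated viability.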
# Nuclear receptor subfamily 1 group I member 3 (Homo sapiens), sequence (Q14994 whole entry, looked up): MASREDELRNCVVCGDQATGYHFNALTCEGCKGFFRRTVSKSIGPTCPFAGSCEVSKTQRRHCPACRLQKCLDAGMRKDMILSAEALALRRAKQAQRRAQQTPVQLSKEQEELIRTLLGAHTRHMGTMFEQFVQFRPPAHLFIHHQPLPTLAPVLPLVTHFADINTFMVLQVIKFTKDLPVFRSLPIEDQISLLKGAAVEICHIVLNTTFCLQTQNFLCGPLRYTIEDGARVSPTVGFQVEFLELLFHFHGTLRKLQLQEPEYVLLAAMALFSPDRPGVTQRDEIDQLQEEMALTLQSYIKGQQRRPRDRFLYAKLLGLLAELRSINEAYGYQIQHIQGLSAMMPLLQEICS
# Thyrotropin receptor (Homo sapiens), sequence (P16473 whole entry, looked up): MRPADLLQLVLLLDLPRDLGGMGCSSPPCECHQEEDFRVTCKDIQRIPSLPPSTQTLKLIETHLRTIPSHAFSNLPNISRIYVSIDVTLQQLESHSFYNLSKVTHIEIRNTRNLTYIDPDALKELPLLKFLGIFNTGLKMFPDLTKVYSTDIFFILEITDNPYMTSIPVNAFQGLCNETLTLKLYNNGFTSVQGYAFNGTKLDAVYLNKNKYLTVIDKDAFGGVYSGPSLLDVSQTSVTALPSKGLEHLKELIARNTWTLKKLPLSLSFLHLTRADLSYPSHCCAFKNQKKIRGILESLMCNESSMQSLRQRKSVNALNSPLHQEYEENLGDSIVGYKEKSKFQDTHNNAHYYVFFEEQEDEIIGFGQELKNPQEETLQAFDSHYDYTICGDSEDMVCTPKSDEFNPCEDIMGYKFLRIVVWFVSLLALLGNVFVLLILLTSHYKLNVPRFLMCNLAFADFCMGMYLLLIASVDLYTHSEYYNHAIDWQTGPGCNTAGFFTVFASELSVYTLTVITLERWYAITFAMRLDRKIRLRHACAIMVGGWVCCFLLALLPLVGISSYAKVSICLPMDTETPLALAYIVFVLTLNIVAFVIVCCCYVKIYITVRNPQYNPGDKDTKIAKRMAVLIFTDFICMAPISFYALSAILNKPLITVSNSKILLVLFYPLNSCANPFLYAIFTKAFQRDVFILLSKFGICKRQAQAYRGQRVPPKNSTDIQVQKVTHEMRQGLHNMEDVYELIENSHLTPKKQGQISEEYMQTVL
# Luciferin 4-monooxygenase (Photinus pyralis), sequence (P08659 whole entry, looked up): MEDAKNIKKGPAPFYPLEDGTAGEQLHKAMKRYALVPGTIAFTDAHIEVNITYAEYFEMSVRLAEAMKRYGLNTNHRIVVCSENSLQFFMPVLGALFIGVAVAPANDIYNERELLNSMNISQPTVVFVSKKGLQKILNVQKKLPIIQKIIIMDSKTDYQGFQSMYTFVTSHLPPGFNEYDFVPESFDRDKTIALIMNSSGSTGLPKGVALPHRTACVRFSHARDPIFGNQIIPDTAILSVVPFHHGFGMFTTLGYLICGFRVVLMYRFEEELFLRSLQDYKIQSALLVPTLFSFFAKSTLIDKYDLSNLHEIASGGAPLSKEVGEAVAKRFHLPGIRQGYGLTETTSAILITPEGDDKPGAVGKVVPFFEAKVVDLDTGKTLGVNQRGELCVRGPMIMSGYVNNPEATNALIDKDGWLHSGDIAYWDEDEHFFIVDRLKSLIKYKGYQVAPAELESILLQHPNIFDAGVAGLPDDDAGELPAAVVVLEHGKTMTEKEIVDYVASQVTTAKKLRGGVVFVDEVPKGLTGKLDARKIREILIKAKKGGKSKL
SMILES,Potency [1],Potency [2],Potency [3],Potency [4],Potency [5],Potency [6],Potency [7],Potency [8],Potency [9],Potency [10],Potency [11],Potency [12],outcome [13],Potency [14],"activity change, positive = activation ([15]; at 92.4 µM (top of the series))",Potency [16],Potency [17],Potency [18],Potency [19],"activity change, positive = activation ([15]; at 42.5 µM (top of the series))"
O=S(=O)(Oc1ccc(Cl)cc1)c1ccc(Cl)cc1,inactive,inactive,inactive,inactive,inactive,69.5 µM (active) and 48.6 µM (active),inactive,inactive,inactive,inactive,inactive,inactive,inactive,inactive,-19.6% (inactive) and -8.56% (inactive),inactive,inactive,inactive,–,–
CCCCC(CC)COC(=O)Cl (stereo unspecified),inactive,inactive,inactive,inactive,inactive,inactive,inactive,inactive,inactive,inactive,inactive,inactive,inactive,inactive,0.183% (inactive) and -0.549% (inactive),inactive,–,inactive,inactive,–
Nc1ccc(Cl)c(Cl)c1,inactive,inactive,inactive,inactive,inactive,inactive,inactive,inactive,inactive,inactive,inactive,inactive,inactive,21.7 µM (active),-24.9% (inactive) and -36.3% (inactive),inactive,inactive,inactive,inactive,–
NCc1cccnc1,inactive,inactive,inactive,inactive,inactive,inactive,inactive,inactive,inactive,inactive,inactive,inactive,inactive,inactive,4.26% (inactive),inactive,inactive,inactive,inactive,0.61% (inactive)
O=c1oc2ccccc2c(O)c1C(CC(O)c1ccc(-c2ccc(Br)cc2)cc1)c1ccccc1 (stereo unspecified),inactive,inactive,inactive,inactive,inactive,inactive,inactive,–,–,–,52 µM (active) and inactive,inactive,–,–,–,inactive,–,inactive,inactive,–
CC(C)(C)c1ccccc1O,inactive,inactive,inactive,inactive,inactive,inactive,inactive,–,–,–,inactive,inactive,inactive,–,–,inactive,–,inactive,–,–
CC(C)Oc1cc(-n2nc(C(C)(C)C)oc2=O)c(Cl)cc1Cl,inactive,inactive,inactive,inactive,inactive,60.3 µM (active) and 61.1 µM (active),inactive,–,–,inactive,inactive,inactive,inactive,–,–,inactive,–,inactive,inactive,–
COP(=S)(OC)Oc1cc(Cl)c(Cl)cc1Cl,inactive,inactive,inactive,inactive,inactive,54.1 µM (active),inactive,–,–,inactive,inactive,inactive,inactive,–,–,inactive,inactive,inactive,inactive,–
CCCCCCOC(=O)c1ccccc1C(=O)OCCCCCC,inactive,inactive,inactive,inactive,inactive,27.9 µM (active) and 30.6 µM (active),inactive,–,–,inactive,inactive,inactive,inactive,–,–,inactive,–,inactive,inactive,–
C[C@]12CCC(=O)C(O)=C1CC[C@@H]1[C@@H]2CC[C@]2(C)C(=O)CC[C@@H]12,inactive,inactive,–,inactive,inactive,inactive,inactive,inactive,inactive,–,inactive,inactive,inactive,54.5 µM (active) and inactive,-37.5% (inactive),inactive,inactive,inactive,inactive,-8.87% (inactive)
C=CCc1ccc(OC)cc1,inactive,inactive,–,inactive,inactive,inactive,inactive,–,–,inactive,inactive,inactive,inactive,–,–,inactive,inactive,inactive,inactive,–
CC(O)CCO (stereo unspecified),inactive,inactive,–,inactive,inactive,inactive,inactive,–,–,inactive,inactive,inactive,inactive,–,–,inactive,inactive,inactive,inactive,–
CCC(CC)Nc1c([N+](=O)[O-])cc(C)c(C)c1[N+](=O)[O-],inactive,inactive,–,inactive,inactive,49.2 µM (active) and 24.3 µM (active),inactive,inactive,inactive,inactive,inactive,inactive,inactive,inactive,-5.44% (inactive) and 8% (inactive),inactive,inactive,inactive,inactive,–
CCN(CC)C(=O)SCc1ccc(Cl)cc1,inactive,35.6 µM (active),inactive,inactive,–,–,inactive,inactive,inactive,–,inactive,inactive,inactive,inactive,4.95% (inactive) and 6.33% (inactive),inactive,inactive,inactive,inactive,–
CCCCC(CC)COC(=O)c1ccc(C(=O)OCC(CC)CCCC)c(C(=O)OCC(CC)CCCC)c1 (stereo unspecified),inactive,inactive,–,inactive,inactive,inactive,inactive,–,–,inactive,inactive,inactive,inactive,–,–,inactive,inactive,inactive,inactive,–
